Measured potencies and affinities stand elsewhere. Records with an inconclusive call do not appear. The source made the active and inactive calls.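 Rule for the calls: active = luminescence drop in HepG2 cells whose fitted half-effect dose is at most twice the top valid dose; inconclusive = flat curve with 30 to 70% signal loss, or unreliable fit; inactive = the rest.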

The values below come from PubChem BioAssay AID651947 (Broad Institute, 2012).

A short description of this assay: cytotoxicity in HepG2 cells, dose response, cytotoxicity control, cell-based, plate reader, dry powder (AID 651947). Particulars: HepG2 viability, ATP luminescence (CellTiter-Glo), 48 h, stronger effect = lower value; at 26 µM unless noted.
Take `Clc1ccc(-c2nnc(SCc3ccccc3)o2)cc1`: the max activity is -50.8% (inactive).

For the compound `c1ccc(CSc2nnc(-c3ccccc3)o2)cc1`, the max activity was -12.1% [at 1.6 µM] (inactive).

On to `COc1ccc(CSc2nnc(-c3ccccc3)o2)cc1`, for which the max activity is -24.9% [at 0.195 µM] (inactive).
